Data: PubChem BioAssay AID1159580 (chemical genetic matrix, 2015)
Out of some 5,500 compounds screened, about 2,000 (36%) were called active. Another 18% or so got no clear call; they are omitted. Rule as the data show it: active = normalized growth mostly below about 0.91 (no sharp cut-off); inconclusive = no clear call, values can overlap the other calls; inactive = mostly above about 0.92. This is one part of the list.

Assay: chemical genetic growth profiling, strain panel (AID 1159580);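 also: tested at 20 µM; growth read once vehicle control cultures reached saturation at 30 °C; 1 = growth at the plate median or of vehicle wells; lower values mean less growth of the strain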
Settings: growth OD
[1] = S. cerevisiae deletion strains, locus YCL061C, strain MRC1, active compounds read low
[2] = S. cerevisiae deletion strains, locus YHR030C, strain SLT2, active compounds read low
[3] = S. cerevisiae deletion strains, locus YJL187C, strain SWE1, active compounds read low

Measured: normalized growth

COc1cc(/C=C2\NC(=O)NC2=O)ccc1O
inactive: S. cerevisiae deletion strains, locus YAL013W, strain DEP1, active compounds read low 1 | S. cerevisiae deletion strains, locus YBR229C, strain ROT2, active compounds read low 0.965 | [1] 1 | S. cerevisiae deletion strains, locus YDL101C, strain DUN1, active compounds read low 0.982 | S. cerevisiae deletion strains, locus YDR150W, strain NUM1, active compounds read low 0.963 | S. cerevisiae deletion strains, locus YEL061C, strain CIN8, active compounds read low 0.956 | S. cerevisiae deletion strains, locus YGR078C, strain PAC10, active compounds read low 0.977 | [2] 0.873 | S. cerevisiae deletion strains, locus YHR087W, strain rtc3, active compounds read low 1.04 | [3] 0.982 | S. cerevisiae deletion strains, locus YJR043C, strain POL32, active compounds read low 0.997 | S. cerevisiae deletion strains, locus YJR075W, strain HOC1, active compounds read low 0.976 | S. cerevisiae deletion strains, locus YKL190W, strain CNB1, active compounds read low 0.986 | S. cerevisiae deletion strains, locus YLR039C, strain RIC1, active compounds read low 0.918 | S. cerevisiae deletion strains, locus YLR058C, strain SHM2 (second series), active compounds read low 0.98 | S. cerevisiae deletion strains, locus YLR085C, strain ARP6, active compounds read low 0.941 | S. cerevisiae deletion strains, locus YLR262C, strain YPT6, active compounds read low 0.945 | S. cerevisiae deletion strains, locus YML094W, strain GIM5, active compounds read low 0.989 | S. cerevisiae deletion strains, locus YMR219W, strain ESC1, active compounds read low 0.974 | S. cerevisiae deletion strains, locus YMR263W, strain SAP30, active compounds read low 0.998 | S. cerevisiae deletion strains, locus YMR307W, strain GAS1, active compounds read low 1.07 | S. cerevisiae deletion strains, locus YNL128W, strain TEP1, active compounds read low 0.993 | S. cerevisiae deletion strains, locus YNL153C, strain GIM3, active compounds read low 0.98 | S. cerevisiae deletion strains, locus YNL298W, strain CLA4 (second series), active compounds read low 0.968 | S. cerevisiae deletion strains, locus YNL322C, strain KRE1, active compounds read low 0.996 | S. cerevisiae deletion strains, locus YNR030W, strain Alg12, active compounds read low 1.01 | S. cerevisiae deletion strains, locus YPL055C, strain LGE1, active compounds read low 0.999 | S. cerevisiae deletion strains, locus YPL241C, strain CIN2, active compounds read low 0.975 | S. cerevisiae deletion strains, locus YPR135W, strain CTF4, active compounds read low 0.945 | S. cerevisiae strains, strain wild type, active compounds read low 0.948

COc1cc(O)c(C(=O)/C=C/c2ccc(O)c(OC)c2)c(OC)c1
active: S. cerevisiae deletion strains, locus YAL026C, strain drs2, active compounds read low 0.896 | S. cerevisiae deletion strains, locus YDR392W, strain spt3, active compounds read low 0.532 | S. cerevisiae deletion strains, locus YEL003W, strain gim4, active compounds read low 0.82 | S. cerevisiae deletion strains, locus YER155C, strain BEM2 (second series), active compounds read low 0.83 | S. cerevisiae deletion strains, locus YFR010W, strain ubp6, active compounds read low 0.899 | S. cerevisiae deletion strains, locus YGL253W, strain hxk2, active compounds read low 0.877 | S. cerevisiae deletion strains, locus YJL164C, strain tpk1, active compounds read low 0.889 | S. cerevisiae deletion strains, locus YMR058W, strain fet3, active compounds read low 0.812 | S. cerevisiae deletion strains, locus YNL071W, strain lat1, active compounds read low 0.877
inactive: S. cerevisiae deletion strains, locus YAL021C, strain ccr4, active compounds read low 0.948 | S. cerevisiae deletion strains, locus YAL030W, strain snc1, active compounds read low 0.972 | S. cerevisiae deletion strains, locus YBL061C, strain skt5, active compounds read low 0.983 | S. cerevisiae deletion strains, locus YBR009C, strain hhf1, active compounds read low 0.948 | S. cerevisiae deletion strains, locus YBR023C, strain chs3, active compounds read low 0.979 | S. cerevisiae deletion strains, locus YBR171W, strain sec66, active compounds read low 0.971 | S. cerevisiae deletion strains, locus YBR231C, strain swc5, active compounds read low 0.951 | S. cerevisiae deletion strains, locus YBR279W, strain paf1, active compounds read low 0.989 | S. cerevisiae deletion strains, locus YCL011C, strain gbp2, active compounds read low 0.947 | S. cerevisiae deletion strains, locus YCL016C, strain dcc1, active compounds read low 0.981 | [1] 0.984 | S. cerevisiae deletion strains, locus YCL069W, strain vba3, active compounds read low 0.972 | S. cerevisiae deletion strains, locus YCR088W, strain abp1, active compounds read low 0.976 | S. cerevisiae deletion strains, locus YDL005C, strain med2, active compounds read low 0.976 | S. cerevisiae deletion strains, locus YDL040C, strain nat1, active compounds read low 0.975 | S. cerevisiae deletion strains, locus YDR001C, strain nth1, active compounds read low 0.98 | S. cerevisiae deletion strains, locus YDR069C, strain doa4, active compounds read low 0.907 | S. cerevisiae deletion strains, locus YDR137W, strain rgp1, active compounds read low 0.947 | S. cerevisiae deletion strains, locus YDR159W, strain sac3, active compounds read low 0.941 | S. cerevisiae deletion strains, locus YDR195W, strain ref2 0.972 | S. cerevisiae deletion strains, locus YDR297W, strain sur2, active compounds read low 0.975 | S. cerevisiae deletion strains, locus YDR334W, strain swr1, active compounds read low 0.936 | S. cerevisiae deletion strains, locus YDR335W, strain msn5, active compounds read low 0.973 | S. cerevisiae deletion strains, locus YEL037C, strain rad23, active compounds read low 0.949 | S. cerevisiae deletion strains, locus YEL061C, strain CIN8 (second series), active compounds read low 0.977 | S. cerevisiae deletion strains, locus YER015W, strain faa2, active compounds read low 0.973 | S. cerevisiae deletion strains, locus YER016W, strain bim1, active compounds read low 0.981 | S. cerevisiae deletion strains, locus YER111C, strain swi4, active compounds read low 0.965 | S. cerevisiae deletion strains, locus YGL167C, strain pmr1, active compounds read low 0.975 | S. cerevisiae deletion strains, locus YGL173C, strain kem1, active compounds read low 0.962 | S. cerevisiae deletion strains, locus YGL227W, strain vid30, active compounds read low 0.987 | S. cerevisiae deletion strains, locus YGL240W, strain doc1, active compounds read low 0.928 | S. cerevisiae deletion strains, locus YHR013C, strain ard1, active compounds read low 0.902 | S. cerevisiae deletion strains, locus YHR027C, strain rpn1, active compounds read low 0.965 | [2] 0.96 | S. cerevisiae deletion strains, locus YHR079C, strain IRE1, active compounds read low 0.973 | S. cerevisiae deletion strains, locus YHR142W, strain chs7, active compounds read low 0.923 | S. cerevisiae deletion strains, locus YJL092W, strain hpr5, active compounds read low 0.961 | S. cerevisiae deletion strains, locus YJL095W, strain BCK1 (second series), active compounds read low 0.979 | S. cerevisiae deletion strains, locus YJL095W, strain BCK1, active compounds read low 0.982 | S. cerevisiae deletion strains, locus YJL115W, strain asf1, active compounds read low 0.969 | S. cerevisiae deletion strains, locus YJL129C, strain trk1, active compounds read low 0.965 | S. cerevisiae deletion strains, locus YJL154C, strain vps35, active compounds read low 0.987 | S. cerevisiae deletion strains, locus YJL166W, strain qcr8, active compounds read low 0.94 | [3] 0.979 | S. cerevisiae deletion strains, locus YJR066W, strain TOR1, active compounds read low 0.926 | S. cerevisiae deletion strains, locus YKL160W, strain elf1, active compounds read low 0.968 | S. cerevisiae deletion strains, locus YKR026C, strain gcn3, active compounds read low 0.977 | S. cerevisiae deletion strains, locus YKR091W, strain srl3, active compounds read low 0.985 | S. cerevisiae deletion strains, locus YLL001W, strain dnm1, active compounds read low 0.984 | S. cerevisiae deletion strains, locus YLL026W, active compounds read low 0.972 | S. cerevisiae deletion strains, locus YLL041C, strain sdh2, active compounds read low 0.961 | S. cerevisiae deletion strains, locus YLR027C, strain aat2, active compounds read low 0.928 | S. cerevisiae deletion strains, locus YLR113W, strain HOG1, active compounds read low 0.967 | S. cerevisiae deletion strains, locus YLR221C, strain rsa3, active compounds read low 0.908 | S. cerevisiae deletion strains, locus YLR258W, strain gsy2, active compounds read low 0.961 | S. cerevisiae deletion strains, locus YLR262C, strain YPT6 (second series), active compounds read low 0.884 | S. cerevisiae deletion strains, locus YLR320W, strain mms22, active compounds read low 0.947 | S. cerevisiae deletion strains, locus YLR342W, strain FKS1, active compounds read low 0.961 | S. cerevisiae deletion strains, locus YLR357W, strain rsc2, active compounds read low 0.983 | S. cerevisiae deletion strains, locus YLR370C, strain arc18, active compounds read low 0.977 | S. cerevisiae deletion strains, locus YLR384C, strain iki3, active compounds read low 0.992 | S. cerevisiae deletion strains, locus YML120C, strain ndi1, active compounds read low 0.975 | S. cerevisiae deletion strains, locus YMR125W, strain sto1, active compounds read low 0.899 | S. cerevisiae deletion strains, locus YMR129W, active compounds read low 0.981 | S. cerevisiae deletion strains, locus YMR205C, strain PFK2, active compounds read low 0.988 | S. cerevisiae deletion strains, locus YMR231W, strain pep5, active compounds read low 0.942 | S. cerevisiae deletion strains, locus YNL183C, strain NPR1, active compounds read low 0.955 | S. cerevisiae deletion strains, locus YNL209W, strain ssb2, active compounds read low 0.986 | S. cerevisiae deletion strains, locus YNL248C, strain rpa49, active compounds read low 0.906 | S. cerevisiae deletion strains, locus YNL322C, strain KRE1 (second series), active compounds read low 0.985 | S. cerevisiae deletion strains, locus YNR049C, strain mso1, active compounds read low 0.977 | S. cerevisiae deletion strains, locus YOR001W, strain rrp6, active compounds read low 0.922 | S. cerevisiae deletion strains, locus YOR070C, strain gyp1, active compounds read low 0.962 | S. cerevisiae deletion strains, locus YOR080W, strain dia2, active compounds read low 0.986 | S. cerevisiae deletion strains, locus YOR083W, strain WHI5, active compounds read low 0.98 | S. cerevisiae deletion strains, locus YOR106W, strain vam3, active compounds read low 0.896 | S. cerevisiae deletion strains, locus YOR231W, strain MKK1, active compounds read low 0.967 | S. cerevisiae deletion strains, locus YOR265W, strain rbl2, active compounds read low 0.965 | S. cerevisiae deletion strains, locus YOR270C, strain vph1, active compounds read low 0.845 | S. cerevisiae deletion strains, locus YOR290C, strain snf2, active compounds read low 0.939 | S. cerevisiae deletion strains, locus YPL051W, strain arl3, active compounds read low 0.928 | S. cerevisiae deletion strains, locus YPL078C, strain atp4, active compounds read low 0.972 | S. cerevisiae deletion strains, locus YPL106C, strain sse1, active compounds read low 0.911 | S. cerevisiae deletion strains, locus YPL240C, strain hsp82, active compounds read low 0.976 | S. cerevisiae deletion strains, locus YPL256C, strain CLN2, active compounds read low 0.928
